Bioassay records deposited in PubChem by National Center for Advancing Translational Sciences (NCATS).
HT1080 IDH1KD tx – qHTS for induction of synthetic lethality in tumor cells producing 2HG: qHTS for the HT-1080-IDH1KD cell line. HT-1080 IDH1 knockdown viability, ATP luminescence, 48 h. Potency, µM (titrated, usually from 46.1 µM), usual class: cytotoxic. hit rate 2% among 360,000. AID 686971, 2013
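Cytotoxicity counter-line: IDH1KD HT-1080, 48 h, CellTiter-Glo. Curves classed by r2, magnitude and activity.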
TDP1 cell noCPT – qHTS for Inhibitors of human tyrosyl-DNA phosphodiesterase 1 (TDP1): qHTS in cells in absence of CPT; DT40 Tdp1-/- hTDP1 cells, no CPT, ATP luminescence, 48 h; Potency, µM (top dose mostly 46.2 µM), usual class: inhibitors; hit rate 15% among 420,000; further: nearly all actives have a fitted effect of over 55% in size
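Growth kinetics read by CellTiter-Glo luminescence after ≥48 hr at 37 °C. Cells: DT40 Tdp1-/- stably carrying human TDP1, 400 per well, compound exposure in the absence of CPT (DMSO vehicle).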
IL1B secr inh – qHTS for Inhibitors of Inflammasome Signaling: IL-1-beta AlphaLISA Primary Screen | THP-1 LPS/ATP IL-1B secretion, AlphaLISA, 16 h; active compounds read low | activity change, % at 57.5 µM | hit rate 4.7% among 360,000 | AID 743279, 2014; in the data active means activity change below about -50%; inconclusive means mostly about -30% to -49%
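Secreted IL-1B measured by AlphaLISA bead assay after 16 h compound exposure of THP-1 cells; compounds (final up to 57.5 uM) added 1 h before LPS (250 ng/mL) and ATP (1.25 mM) stimulation; lower signal means less secretion.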
TDP1 cell CPT – qHTS for Inhibitors of human tyrosyl-DNA phosphodiesterase 1 (TDP1): qHTS in cells in presence of CPT | chicken DT40 Tdp1-/-;hTDP1 cells + 20 nM CPT, ATP luminescence, 48 h | Potency, µM (series often up to 46.2 µM), usual class: inhibitors | hit rate 12% among 420,000; further: nearly all actives have a fitted effect of over 55% in size
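Chicken DT40 Tdp1-/- cells stably complemented with human TDP1 were seeded at 400 cells/well in medium containing 20 nM camptothecin, exposed to pin-transferred compounds, and grown at 37 °C for at least 48 hr. Viability was read as ATP luminescence.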
HT1080-NT tox – qHTS for induction of synthetic lethality in tumor cells producing 2HG: qHTS for the HT-1080-NT fibrosarcoma cell line; hit rate 1.6% among 360,000; HT-1080-NT fibrosarcoma viability, CellTiter-Glo ATP luminescence, 48 h; AID 686970, 2013; Potency, µM (highest dose often 46.1 µM), most hits filed as cytotoxic;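 further: NT is the 2HG producing partner of a matched IDH1 knockdown line; nearly all actives have a fitted effect of over 55% in size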
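Viability of the 2HG-overproducing fibrosarcoma line after 48 hours of compound exposure at 37 degrees C was determined by luminescence with CellTiter-Glo, and concentration-effect curves were then fitted and categorized.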
Hits are given with their value; n = inactive; u = inconclusive; x = no result given; ! = a repeat was not active; [ ] = dose if it differs, or a comment. Most compounds without a hit are left out; they make up all but 19% or so of the library. Unless noted, the call rests on the fitted dose curve; in most records, active means well fitted curve in the direction sought with a large enough effect; inconclusive means small, poorly fitted or top-dose-only effect, or another doubt; inactive means no such curve, though single readings can be large; an effect the other way counts as inactive or inconclusive.

SMILES	HT1080 IDH1KD tx	TDP1 cell noCPT	IL1B secr inh	TDP1 cell CPT	HT1080-NT tox
CCN(CC(=O)Nc1ccc(NC(C)=O)cc1)C(=O)c1ccc(N(C)S(=O)(=O)c2ccc(C)cc2)cc1	n	u	n	26µM	n
COC(=O)C1Cc2ccccc2CN1C(=O)CCl (stereo unspecified)	14.6µM	14.6µM	-97.2	14.6µM	8.2µM
O=C(Cn1c(=O)n(-c2ccccc2)c(=O)n1CC(=O)N1CCCCC1)N1CCCCC1	n	n	n	n	n
OC[C@@H]1O[C@@H](n2cnc3c(NC4CCCC4)ncnc32)[C@H](O)[C@H]1O	x	n	x	n	x
COc1cc(-c2c(NC(=O)c3ccco3)oc3c(C)cccc3c2=O)cc(OC)c1OC	n	18.4µM	n	n	n
Cc1nn(C)c(C)c1NC(=O)COc1ccccc1C#N	n	n	n	n	n
O=C(NCc1cccc(C(F)(F)F)c1)c1[nH]c(C(F)(F)F)nc1-c1ccccc1	u	u	n	u	u
CN(C)c1ccc(C(=C2c3ccccc3-c3ccccc32)c2ccc(N(C)C)cc2)cc1	x	n	x	n	x
O=C(CCc1nc2ccccc2c(=O)[nH]1)NCCN1C(=O)S/C(=C\c2ccc(Cl)cc2Cl)C1=O	u	4.6µM	n	8.2µM	n
COc1ccc(CCN=Cc2c(C)[nH]n(-c3ccc([N+](=O)[O-])cc3)c2=O)cc1OC	n	n	n	n	n
COc1ccc(N(C(=O)CCl)C(C(=O)NCCc2ccccc2)c2cccs2)cc1 (stereo unspecified)	1.6µM	4.1µM	-108	4.6µM	2.1µM
CCN(CC)S(=O)(=O)c1ccc(N2CCCC2)c(NC(=O)c2ccc(OC)cc2OC)c1	n	16.4µM	u	18.4µM	n
O=C(OCc1cccc(Cl)c1)c1cc(S(=O)(=O)N2CCCCC2)ccc1N1CCOCC1	n	29.1µM	n	16.4µM	n
CCOCCCNC(=O)C(c1ccc(OC)cc1)N(Cc1cccs1)C(=O)c1ccccn1 (stereo unspecified)	n	u	n	n	n
Cc1cc(NC(=O)C2CCCN(S(=O)(=O)c3ccc(Br)s3)C2)ccc1Br (stereo unspecified)	x	13µM	x	u	x
COc1ccccc1N=CC=C1OC(C)(C)C(C)(C)O1	u	u	-75.2	n	n
O=C(c1cccc([N+](=O)[O-])c1)N1CCN(S(=O)(=O)/C=C/c2ccccc2)CC1	n	n	n	n	n
COc1cccc(NC(=O)CN(C)C(=O)C23CC4CC(CC(Cl)(C4)C2)C3)c1	n	u	u	n	n
COC1=NC(=C(c2ccccc2)c2ccccc2)OC1=O	n	n	n	n	n
Cc1cc(C)cc(N2C(N)=NC(N)=NC2c2cccc(Cl)c2)c1 (stereo unspecified)	u	5.17µM	-53.7	u	u
O=C1c2ccccc2C(=O)c2cc(S(=O)(=O)Nc3ccccc3)ccc21	n	21µM	n	15µM	n
CCOc1ccccc1NC(=O)COC(=O)CCOc1cc(C)ccc1C	n	n	n	n	n
CCOC(=O)c1ccccc1NC(=O)CSc1nnnn1C1CCCCC1	n[9.24 µM]	n	u	n	n
Cc1ccc(S(=O)(=O)Nc2ccccc2CNc2ccccn2)cc1	n	u	n	n	n
COc1cc2c(cc1OC)CN(C(=O)c1ccc3nc[nH]c3c1)CC2	12µM	3.3µM	n	3.3µM	10µM
SMILES	HT1080 IDH1KD tx	TDP1 cell noCPT	IL1B secr inh	TDP1 cell CPT	HT1080-NT tox
CN(C)c1ccc(CC(=O)c2nc3ccccc3s2)cc1	n	u	n	16.4µM	n
CCOc1ccc(Cl)cc1CNCCCSc1nnnn1C	x	n	x	n	x
CCC(=O)N1CCc2cc(Br)cc(S(=O)(=O)N3CCCC(C(=O)Nc4cccc(F)c4)C3)c21 (stereo unspecified)	x	18µM	x	23µM	x
CCCCCOC(=O)Cn1c(=O)oc2ccccc21	n	n	n	n	n
Cc1cccc(Nc2nnc(SCc3cc(=O)n4cc(C)ccc4n3)s2)c1	n	23µM	n	23µM	n
C=CCN1C(=O)C(CC(=O)Nc2ccc(C)cc2)SC1=Nc1c(C)n(C)n(-c2ccccc2)c1=O (stereo unspecified)	n	n	n	n	n
COc1ccc(S(=O)(=O)/N=C2/C=CC(=O)C(C)=C2C)cc1	n	1.64µM	n	1.84µM	n
COC(=O)c1cccc(CN2C(=O)SC(Nc3ccccc3C)C2=O)c1 (stereo unspecified)	x	n	x	n	x
Cc1nc2cnc(N(C)C)nc2n(CCC#N)c1=O	x	n	x	n	x
CCN(CC(=O)Nc1c(F)cccc1F)C(=O)c1ccc(NC(=O)CC2SC(N3CCCC3)=NC2=O)cc1 (stereo unspecified)	n	n	n	n	n
Cc1cc2nnc(SCC(=O)NCc3cccs3)n2c2ccccc12	n	n	n	n	n
C/C(=N\n1cnnc1)c1ccc(C#N)cc1	n	n	n	n	n
CC(=O)c1ccc(-n2nnnc2SCC(=O)Nc2cccc(NC(=O)c3ccco3)c2)cc1	u	u	n	u	n
CCOC(=O)c1c(CSc2ccc(CC)cc2)oc2ccc(O)c(CN(C)C)c12	21µM	7.3µM	-101	8.2µM	u
COc1ccccc1NC(=O)C1=C(C)Nc2nc(SCc3ccccc3)nn2C1c1ccccn1 (stereo unspecified)	x	u	x	8.2µM	x
O=S(=O)(c1cccc(S(=O)(=O)N2CCCC2)c1)c1cccc(S(=O)(=O)N2CCCC2)c1	n	u	n	13µM	n
CN(C)NC(=S)NC(=O)C12CC3CC(CC(C3)C1)C2	n	8.2µM	n	4.11µM	n
O=C(Cn1ncc2c(Cl)cccc21)NCc1cccc(Cl)c1	x	n	x	n	x
O=C(Nc1cccnc1)c1ccc(COc2ccccc2Br)o1	10µM	u	n	u	4.5µM
OCCCNC(=S)NC1CCCC1	n	n	n	n	n
CCCCN1C(=O)C(=O)NC[C@@H]1CCCCN	n	n	n	n	n
CCOc1ccccc1NC(C)C(=O)NC(=O)NC1CCCCC1 (stereo unspecified)	n	n	n	18µM	n[9.24 µM]
CC(=O)Nc1ccccc1P(=O)(c1ccccc1)c1ccccc1OC(C)=O (stereo unspecified)	n	n	n	n	n
O=S(=O)(c1cccc2c(I)cccc12)N1CCCNCC1	x	8.2µM	x	13µM	x
CCC1=NN(C(=O)COc2ccccc2)C(O)(c2ccc(Br)cc2)C1 (stereo unspecified)	n	20.6µM	n	u	n
Cc1[nH]c2ccccc2c1/C=N/Nc1nc2ccccc2[nH]1	18µM	u	-105	u	18µM
